Compound activity deposited in PubChem by several laboratories.
SUMO HTRF inh – SUMOylation inhibition. 290,000 compounds, 0.36% hits. HTRF SUMOylation assay, SAE1/SAE2 + UBC9, in vitro. P63279. inhibition, % at 35 µM; in the data active = inhibition above about 50%, passing the limit was not always enough
Target sequence (P63279 whole entry, looked up): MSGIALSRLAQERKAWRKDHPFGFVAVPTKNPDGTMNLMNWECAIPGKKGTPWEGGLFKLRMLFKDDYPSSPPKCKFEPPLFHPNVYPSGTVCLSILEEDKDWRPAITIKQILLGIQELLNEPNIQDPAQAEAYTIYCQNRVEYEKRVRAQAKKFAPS
FAS TE block – inhibitors of human fatty acid synthase thioesterase domain. P49327. recombinant FAS-TE, OMFH fluorogenic substrate, fluorescence endpoint. inhibition, % at 15 µM. 360,000 compounds, 0.67% hits;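 active = compounds whose normalised, plate-corrected inhibition of enzyme fluorescence in the single-dose primary screen is 50% or more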;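 also: 0% = DMSO with enzyme and 100% = substrate without enzyme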
Redox H2O2 prof – compounds producing H2O2 with reducing agent – biochemical, NIH compound library profiling, artefact control for MLSCN library redox annotation, primary screen. AID 878. 200,000 compounds, 0.03% hits. activation, % at 10 µM. DTT-dependent redox cycling H2O2, phenol red/HRP absorbance; 100% = 100 µM peroxide control, 0% = buffer;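 active = activation of at least 50% relative to the plate's high and low controls in the primary single-dose screen; inactive = activation below 50%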;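 also: compound incubated with DTT at 0.8 mM final as the reducing agent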
p97 ATPase inh – blocks human p97 ATPase activity. AID 1481. 220,000 compounds, 0.42% hits. P55072. recombinant p97 ATPase, Kinase-Glo ATP luminescence, 3 h. inhibition, % at 8 µM; in the data active = inhibition above about 15%;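 also: 0% = DMSO vehicle and 100% = wells lacking enzyme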
Furin inhibitor – blocks human furin protease activity; P09958; purified furin, fluorogenic substrate cleavage; inhibition, % at 20 µM or 30 µM; 220,000 compounds, 0.061% hits; in the data active = inhibition above about 25%
PKD1 inh – PKD1 (human) kinase inhibition. inhibition, % (concentration not given with the values). Q15139. 200,000 compounds, 0.056% hits. PKD1 kinase fluorescence polarization assay; in the data active = inhibition above about 50%
FAS-TE conf – confirmation of human fatty acid synthase thioesterase inhibitors; inhibition, % at 15 µM; AID 624325; recombinant FAS-TE, OMFH fluorogenic substrate, fluorescence; 2,300 compounds, 45% hits; shares compounds with FAS TE block;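 active = compounds inhibiting the enzyme by at least 50% at 15 µM in any one of the replicates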;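 also: 0% = enzyme with DMSO only and 100% = wells lacking enzyme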
* = called active by the depositor. An excerpt weighted towards active compounds, which were near 1.2% of everything screened.

What do the screens show for `CC(C)C(NC(=O)C1(NC(=O)OCc2ccccc2)CCCC1)C(=O)O` (configuration not stated)?
FAS TE block: -5

Results for Cc1ccc(-c2nnc(NCc3nc4ccccc4[nH]3)c3ccccc23)cc1S(=O)(=O)N(C)C ?
SUMO HTRF inh: -10; FAS TE block: 1; Redox H2O2 prof: 0; p97 ATPase inh: 10; Furin inhibitor: -20; PKD1 inh: 1

Results for COc1ccc(C2NC(c3ccc(OC)cc3)C(C)C(=O)C2C)cc1 (configuration not stated) ?
SUMO HTRF inh: 12; FAS TE block: 15

What do the screens show for `COc1ccc2nc(/C(C#N)=C\c3ccc(Oc4ccc([N+](=O)[O-])cn4)cc3)[nH]c2c1`?
SUMO HTRF inh: 20; FAS TE block: -12; Redox H2O2 prof: 0; p97 ATPase inh: 6; Furin inhibitor: -21; PKD1 inh: -3

Results for Cn1c(=O)c2c3c(sc2n2c(SCC(N)=O)nnc12)CC(C(C)(C)C)CC3 (configuration not stated) ?
SUMO HTRF inh: 17; FAS TE block: 56*; Redox H2O2 prof: 1; p97 ATPase inh: -8; Furin inhibitor: -11; PKD1 inh: -4; FAS-TE conf: 41

How did COC(=O)[C@@]1(C)[C@H]2C(=O)N(C)C(=O)[C@H]2[C@H]2CN=C(SCc3ccc(Cl)cc3)N21 do in these assays?
FAS TE block: -4

Results for CCOC(=O)c1c(NC(=O)c2ccc(N3C(=O)[C@@H]4[C@H](C3=O)[C@H]3C=C[C@@H]4C3)cc2)sc2c1CC(C)CC2 (some centres not stated) ?
SUMO HTRF inh: 13; FAS TE block: 51*; Redox H2O2 prof: -1; p97 ATPase inh: 0; Furin inhibitor: -19; PKD1 inh: -8; FAS-TE conf: 10

Results for O=C(c1cc2cc3ccc(Cl)cc3nc2o1)N1CCCCCC1 ?
SUMO HTRF inh: 4; FAS TE block: 62*; FAS-TE conf: 41*

How did NC(=O)COC(=O)c1cc([N+](=O)[O-])ccc1NCCO do in these assays?
SUMO HTRF inh: 17; FAS TE block: 3; p97 ATPase inh: 1; Furin inhibitor: -13

What do the screens show for `CCCCOc1ccc(-c2c(C#N)c(N)nc(SCC(N)=O)c2C#N)cc1`?
SUMO HTRF inh: 1; FAS TE block: 76*; Redox H2O2 prof: 0; p97 ATPase inh: -3; Furin inhibitor: -1; PKD1 inh: 0; FAS-TE conf: 92*

Results for O=C(COC(=O)c1cc([N+](=O)[O-])ccc1N1CCOCC1)Nc1ccc(Cl)cn1 ?
SUMO HTRF inh: -3; FAS TE block: 71*; FAS-TE conf: 59*

Results for COC(=O)[C@]1(Cc2ccccc2)N[C@H](c2ccc(-c3cccc(Cl)c3)c(OC)c2)[C@@H]2C(=O)N(C)C(=O)[C@@H]21 ?
FAS TE block: 93*; FAS-TE conf: 44

Results for O=C1CCC2(CCCCC2)N1 ?
FAS TE block: -6

What do the screens show for `N#Cc1c2nc3ccccc3nc2n2cc(NC(=O)c3ccc(F)cc3)ccc12`?
FAS TE block: -8; Redox H2O2 prof: 0; p97 ATPase inh: 3; Furin inhibitor: 0; PKD1 inh: -1

What do the screens show for `O=C(N/N=C/c1cc([N+](=O)[O-])cc([N+](=O)[O-])c1O)/C(=C\c1cccs1)NC(=O)c1ccccc1`?
SUMO HTRF inh: 34; FAS TE block: 75*; Redox H2O2 prof: 0; p97 ATPase inh: 9; Furin inhibitor: 5; PKD1 inh: 5; FAS-TE conf: 74*

How did CCOc1ccc(C(=O)N/N=C/c2cc([N+](=O)[O-])cs2)cc1 do in these assays?
SUMO HTRF inh: 18; FAS TE block: -14; Redox H2O2 prof: -1; p97 ATPase inh: 2; Furin inhibitor: -7; PKD1 inh: -2

Results for CC(=O)Nc1ccc(S(=O)(=O)Nc2nnc(C)s2)cc1 ?
FAS TE block: -6

What do the screens show for `CC(C)(C)C(=O)Cn1c(=N)n(Cc2ccccc2)c2ccccc21`?
SUMO HTRF inh: 2; FAS TE block: 10; Redox H2O2 prof: -1; p97 ATPase inh: -9; Furin inhibitor: -5; PKD1 inh: 2

How did Cn1ccc2c(N3CCCCC3)cc3c(c21)C1CCC3O1 (configuration not stated) do in these assays?
FAS TE block: -1

Results for Cn1c(=O)cc(SCC(=O)NCCC2=CCCCC2)c2cc(Cl)ccc21 ?
SUMO HTRF inh: 4; FAS TE block: 69*; Redox H2O2 prof: 0; p97 ATPase inh: 2; Furin inhibitor: -6; PKD1 inh: 0; FAS-TE conf: 30

What do the screens show for `COc1ccc2[nH]c3c(c2c1)CCN1C(=O)C(CC(=O)NCCC2=CCCCC2)C[C@H](C(=O)N2CCOCC2)[C@@]31CCC1CCCC1` (some centres not stated)?
FAS TE block: 67*; FAS-TE conf: 69*

Results for COC(=O)c1cc(C(=O)OCC(=O)NCc2cccs2)cc([N+](=O)[O-])c1 ?
FAS TE block: 64*; FAS-TE conf: 45

Results for CC(C)(C)c1ccc(C(=O)OCCNC(=O)c2c(Cl)nc3ccccn23)cc1 ?
SUMO HTRF inh: -16; FAS TE block: 66*; Redox H2O2 prof: 2; p97 ATPase inh: 0; Furin inhibitor: -8; PKD1 inh: -8; FAS-TE conf: 75*

How did O=C(N/C(=C/C=C/c1ccccc1)C(=O)N1CCCCC1)c1ccc([N+](=O)[O-])cc1 do in these assays?
SUMO HTRF inh: 10; FAS TE block: 92*; Redox H2O2 prof: -1; p97 ATPase inh: -4; Furin inhibitor: -13; PKD1 inh: 4; FAS-TE conf: 94*

How did COC(=O)N1C(=O)[C@](c2ccccc2)(C2CCCCC2)N1C(=O)OC do in these assays?
SUMO HTRF inh: 8; FAS TE block: 80*; FAS-TE conf: 95*

How did CCS(=O)(=O)c1ccc(-c2csc(-c3ccccc3)n2)c(Cl)c1Cl do in these assays?
SUMO HTRF inh: -12; FAS TE block: 84*; Redox H2O2 prof: -3; p97 ATPase inh: 0; Furin inhibitor: -12; PKD1 inh: 1; FAS-TE conf: 71*

How did Cc1nc(N2CCN(S(=O)(=O)c3ccccc3C#N)CC2)c2c(-c3ccccc3)csc2n1 do in these assays?
FAS TE block: 83*; FAS-TE conf: 39

What do the screens show for `COc1ccc(N2CCN(C(=O)CSc3ccc([N+](=O)[O-])cc3)CC2)cc1`?
SUMO HTRF inh: 6; FAS TE block: 60*; Redox H2O2 prof: -1; p97 ATPase inh: 4; Furin inhibitor: -16; PKD1 inh: 0; FAS-TE conf: 33*

How did CCN1C(=O)[C@H]2[C@@H](c3ccc(-c4ccc(Cl)c(Cl)c4)cc3)N[C@@](Cc3ccccc3)(C(=O)OC)[C@H]2C1=O do in these assays?
FAS TE block: 89*; FAS-TE conf: 13

Results for N#C/C(=C(/O)c1ccc([N+](=O)[O-])o1)c1nc2ccccc2[nH]1 ?
SUMO HTRF inh: 0; FAS TE block: 7; p97 ATPase inh: 6; Furin inhibitor: -25
